# Results as given in PubChem BioAssay (NCATS).
# Inconclusive results are not listed. Activity calls are given as the source filed them. Calls follow the shape of the dose curve; as a rule, active = well fitted inhibition curve with a large enough effect; inconclusive = small, poorly fitted or top-dose-only effect; inactive = no such curve, though single readings can be large or run the other way.
# Biological target: Thioredoxin reductase 1, cytoplasmic (Rattus norvegicus) (UniProt O89049)
# Experiment: qHTS Assay for Inhibitors of Mammalian Selenoprotein Thioredoxin Reductase 1 (TrxR1) (AID 488773); also: nearly all actives have a fitted effect of over 40% in size
# Conditions: purified TrxR1 enzyme activity; Potency: inhibition; series mostly up to 57.1 µM; activity change, negative = inhibition: at the top concentration
# From the text: The selenoprotein thioredoxin reductase (TrxR; EC 1.8.1.9) is a FAD containing homodimeric pyridine nucleotide-disulfide oxidoreductase with many cellular roles. Together with NADPH and its prime substrate thioredoxin (Trx), the enzyme forms the core of the Trx system. The mammalian Trx system exerts a wide spectrum of functions including redox regulation, antioxidant defense, regulation of transcription factors as well as support of cell growth and replication. Many of these functions involve the reduction of Trx, which may subsequently reduce a number of different substrates including ribonucleotide reductase, peroxiredoxins or NFkB. Mammalian TrxR itself also has a broad substrate specificity, reducing both protein and non-protein substrates, including low molecular weight compounds such as dehydroascorbate, lipoic acid, ubiquinone, and juglone. In addition, several drugs in clinical use for anticancer treatment are indeed known to target TrxR1.
# This BioAssay is a validation of an NADPH fluorescence-based, dual-purpose qHTS rTrxR1 assay designed to find potential inhibitors and substrates of rTrxR1. For this particular BioAssay, actives are potential inhibitors. See related BioAssay for substrate data deposition.
# Assay protocol: 2 uL of reagents (buffer in column 4 as negative control and 90 nM rTrxR1 in columns 1-3 and 5-48) were dispensed into Greiner black solid-bottom 1,536-well assay plates, followed by 1 uL of NADPH (400 uM final concentration) to each well. The plates were centrifuged at 1000 rpm for 15 seconds and subsequently incubated for 5 min at room temperature (~22 deg C) to allow for rTrxR1 reduction. Compounds (23 nL) were then transferred via Kalypsys pin tool equipped with 1536-pin array (10 nL slotted pins, V&P Scientific, San Diego, CA). In addition, a duplicate 2-fold serial dilution of the control compounds auranofin, a known gold-based TrxR1 inhibitor, and juglone (5-hydroxy-1,4-naphthoquinone), a natural TrxR1 substrate, were pin-transferred to columns 2 and 3, respectively. After incubation for 15 min at room temperature (~22 deg C), 1 uL of selenite (400 uM final concentration) were dispensed to each well. The plate was immediately transferred to a ViewLux high-throughput CCD imager (PerkinElmer), wherein kinetic measurements of NADPH fluorescence (Ex 340 nm, Em 450 nm) were acquired (8 minute kinetic read, see Table 1). Read 1 was utilized to assess the capacity of a compound to serve as an rTrxR1 substrate, i.e. a decrease in NADPH fluorescence compared to the no-compound background is an indication of a substrate behavior for that particular compound. For inhibitory activity of a compound, delta values, computed as the difference in fluorescence intensity between the first and last reads of an 8-minute time kinetic window, were used. All reagents were diluted in an assay buffer consisting of 50 mM Tris-HCl, pH 7.5, 2 mM EDTA, and 0.01% Tween-20.
# Throughout the screen, reagent bottle and all liquid lines were made light-tight to minimize reagent degradation. All screening operations were performed on a fully integrated robotic system (Kalypsys, San Diego, CA) containing one RX-130 and two RX-90 anthropomorphic robotic arms (Staubli, Duncan, SC). Library plates were screened starting from the lowest and proceeding to the highest concentration, and a 'double-pinning' step of the highest concentration was required to access higher concentrations of compounds. Vehicle-only plates, with DMSO being pin-transferred to the columns 5-48, were inserted uniformly at the beginning and the end of each library in order to monitor and record any shifts in the background, which can be affected by reagent dispensers or loss in enzyme activity over time. Screening data were corrected, normalized, and concentration-effect relationships were derived by using publicly-available curve fitting algorithms developed in-house (http://ncgc.nih.gov/pub/openhts).
# % is scaled to controls: 0 for no effect and ±100 for the full control effect; potency is read from the fitted curve at half-maximal effect.
# Thioredoxin reductase 1, cytoplasmic (Rattus norvegicus), sequence (O89049 whole entry, looked up): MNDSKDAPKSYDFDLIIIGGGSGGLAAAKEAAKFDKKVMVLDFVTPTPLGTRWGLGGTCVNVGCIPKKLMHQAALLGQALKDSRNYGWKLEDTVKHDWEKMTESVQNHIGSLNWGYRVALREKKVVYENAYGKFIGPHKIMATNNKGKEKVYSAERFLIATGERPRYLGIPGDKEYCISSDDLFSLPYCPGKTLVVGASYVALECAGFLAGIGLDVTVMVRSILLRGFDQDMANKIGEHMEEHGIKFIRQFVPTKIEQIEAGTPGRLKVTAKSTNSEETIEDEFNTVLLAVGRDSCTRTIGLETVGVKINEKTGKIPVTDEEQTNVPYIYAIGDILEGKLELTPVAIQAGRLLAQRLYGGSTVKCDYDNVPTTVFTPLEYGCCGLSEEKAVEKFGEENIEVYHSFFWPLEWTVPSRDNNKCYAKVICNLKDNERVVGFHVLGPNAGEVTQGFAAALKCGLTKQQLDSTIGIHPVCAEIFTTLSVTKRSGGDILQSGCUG
SMILES,"activity change, negative = inhibition",Potency
NCCCP(=O)(O)O,-2.77% (inactive),
CCOC(=O)c1ncn2c1[C@@H]1CCCN1C(=O)c1cc(OC)ccc1-2,-1.84% (inactive),
NNC(N)=O,-11.6% (inactive),
C[C@H](N)Cc1cccc(C(F)(F)F)c1,-9.84% (inactive),
C[C@@H]1O[C@@H](O[C@H]2C[C@@H](O)[C@]3(CO)[C@@H]4C(CC[C@]3(O)C2)[C@@]2(O)CC[C@H]([C@@H]3COC(=O)C3)[C@@]2(C)C[C@H]4O)[C@H](O)[C@H](O)[C@H]1O (stereo not given in full),6.17% (inactive),
Nc1ccc(CCN2CCN(c3cccc(C(F)(F)F)c3)CC2)cc1,-14.5% (inactive),
C[N+]1(C)C2CCC1CC(OC(=O)c1c[nH]c3ccccc13)C2 (stereo not given),-0.556% (inactive),
CN1CC[C@@]2(C)c3cc(OC(=O)Nc4ccccc4)ccc3N(C)[C@@H]12,-7.23% (inactive),
CNc1ccc2oc(C[C@H]3O[C@@]4(CC[C@H]3C)O[C@H]([C@H](C)C(=O)c3ccc[nH]3)[C@H](C)C[C@H]4C)nc2c1C(=O)O,102% (inactive),
c1ccc2cc(CC3=NCCN3)ccc2c1,1.73% (inactive),
O=C1C=CC(=O)C=C1,1.22% (inactive),
CC(Cc1ccc(OCC(=O)O)cc1)NCC(O)c1cccc(Cl)c1 (stereo not given),-5.29% (inactive),
NC(N)=NOCC[C@H](N)C(=O)O,5.52% (inactive),
CCCN(CCC)[C@H]1CCc2c(F)ccc(O)c2C1,-15.7% (inactive),
Oc1ccc2c3c1O[C@H]1c4oc5ccccc5c4C[C@@]4(O)C(C2)N(CC2CC2)CCC314 (stereo not given in full),-1.48% (inactive),
CCCN1CC[C@@H]2c3cc(O)ccc3CC[C@@H]21,-4.71% (inactive),
C[C@H](N)CN1CCc2ccc(Br)cc21,-0.921% (inactive),
CC1(C(=O)O)C2CCC(O2)C1(C)C(=O)O (stereo not given),-6.83% (inactive),
N[C@@H](Cn1oc(=O)[nH]c1=O)C(=O)O,3.51% (inactive),
C=CCN1CCC23c4c5ccc(O)c4O[C@H]2C(=O)CC[C@@]3(O)C1C5 (stereo not given in full),1.4% (inactive),

SMILES,"activity change, negative = inhibition",Potency
NC(N)=Nc1ccc2[nH]c3c(c2c1)C[C@@]1(O)[C@H]2Cc4ccc(O)c5c4[C@@]1(CCN2CC1CC1)[C@H]3O5,,26.7 µM (active)
CCS(=O)(=O)Nc1cccc(C(=C2CCCCC2)c2cnc[nH]2)c1,-13.1% (inactive),
C=CCN1CCc2cccc3c2[C@H]1Cc1ccc(O)c(O)c1-3,,5.97 µM (active)
CC(=O)NBr,-16.6% (inactive),
CC(C)(C)c1o[nH]c(=O)c1CC(N)C(=O)O (stereo not given),-24.2% (inactive),
CCCN(CCC)C1CCc2cccc(O)c2C1 (stereo not given),-4.36% (inactive),
O=c1c2ccccc2[se]n1-c1ccccc1,-1.24% (inactive),
Clc1ccc(N2CC3CCC(C2)N3)nn1,-6.09% (inactive),
COc1ccc2[nH]cc(CCN)c2c1,3.61% (inactive),
C=CCN1CC[C@]23c4c5ccc(O)c4O[C@@H]2/C(=N/N=C2\CC[C@@]4(O)C6Cc7ccc(O)c8c7[C@@]4(CCN6CC=C)[C@@H]2O8)CC[C@@]3(O)C1C5,,11.9 µM (active)
CCCCCCCCCCCCCC(=O)O[C@@H]1[C@@H](C)[C@@]2(O)[C@@H](C=C(CO)C[C@@]3(O)C(=O)C(C)=C[C@@H]23)C2C(C)(C)[C@@]21OC(C)=O (stereo not given in full),19.9% (inactive),
C[N+]1(C)CCc2cc3c(cc2[C@H]1[C@@H]1OC(=O)c2c1ccc1c2OCO1)OCO3,-4.29% (inactive),
NC(Cc1cc(O)c(O)cc1O)C(=O)O (stereo not given),,10.6 µM (active)
Cc1cc([C@@H]2CCCN2C)on1,9.38% (inactive),
CCN1C[C@@]2(COC)C3[C@@H](OC)C4[C@@H]1C3([C@@H]1C[C@]3(O)[C@H](OC(=O)c5ccccc5)[C@@H]1[C@]4(OC(C)=O)[C@@H](O)[C@@H]3OC)[C@H](OC)C[C@H]2O,-1.38% (inactive),
O=S1(=O)N(CCN2CC=C(c3c[nH]c4cc(F)ccc34)CC2)c2cccc3c2N1CCC3,0.777% (inactive),
NCC(CP(=O)(O)O)c1ccc(Cl)cc1 (stereo not given),-2.53% (inactive),
COc1ccc(CNC(=O)/C=C/c2ccc3[nH]cc(CCN(C)C)c3c2)cc1,-1.38% (inactive),
OCc1cnc[nH]1,-6.63% (inactive),
CC(N)[C@H](O)c1ccc(O)c(O)c1 (stereo not given in full),,11.9 µM (active)
